Source: PubChem BioAssay
A selection: hits, their analogues and other compounds. The true share with any hit is near 21%.
Shiga toxin inh – Shiga toxin inhibition | Vero cells, Shiga toxin protein synthesis inhibition reporter | inhibition, % at 38.7 µM | 9.2% of 290,000 active; in the data active = inhibition mostly above about 28%, no sharp cut-off; inactive = mostly below about 43%; also: 0% is about no effect
Pf growth 48h – P. falciparum growth inhibition at 48 hours (one generation). P. falciparum luciferase growth in erythrocytes, 48 h. Potency, µM (top dose mostly 28.7 µM), for inactives: top-dose activity change, negative = inhibition, actives largely listed as inhibitors. 5.9% of 310,000 active; also: potency is read from the fitted curve at half-maximal effect; % is scaled to controls: 0 for no effect and ±100 for the full control effect
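Read-out is firefly luciferase luminescence from an integrated reporter in P. falciparum, so falling signal marks reduced parasite growth. Infected erythrocytes were at 2% hematocrit and 0.1% parasitemia (final) in Albumax-supplemented RPMI 1640.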
Cycloheximide cs – counter-screen for Shiga toxin inhibitors: cycloheximide protein synthesis inhibition | cell reporter, cycloheximide protein synthesis inhibition counterscreen | max response, % | 12% of 300,000 active | AID 2314; in the data active = max response mostly above about 13%, no sharp cut-off; inactive = mostly below about 14%; also: read at 38.3 µM for the half of the compounds with a filed dose; 0% is about no effect
Pf growth 96h – P. falciparum growth inhibition at 96 hours | P. falciparum luciferase reporter growth, 96 h | Potency, µM (top dose mostly 28.7 µM), for the others: at the top dose activity change, negative = inhibition, most hits filed as inhibitors | 6.9% of 320,000 active | AID 504834; also: potency is read from the fitted curve at half-maximal effect; % is scaled to controls: 0 for no effect and ±100 for the full control effect
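P. falciparum expressing integrated firefly luciferase, in erythrocytes at 2% hematocrit, 0.05% parasitemia, incubated with compounds 96 h at 37 C, 5% CO2. Growth inhibition read as loss of luminescence; two-generation exposure targets delayed-death apicoplast inhibitors.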
* hit, by the source's call; u = inconclusive; x = no result given; + = active, no number. Unless noted, calls follow the shape of the dose curve; as a rule, active = well fitted inhibition curve with a large enough effect; inconclusive = small, poorly fitted or top-dose-only effect, or another doubt; inactive = no such curve, though single readings can be large or run the other way.

SMILES | Shiga toxin inh | Pf growth 48h | Cycloheximide cs | Pf growth 96h
Cc1cc(O)c(C(C)C)cc1Cl | -12 | u | -7 | 15µM*
CCOC(=O)c1cc(-c2cccc([N+](=O)[O-])c2)on1 | -7 | -1% | 2 | u
CC(C)Oc1ccccc1/C=N/NC(=O)c1ccc(F)cc1 | 20* | 16% | 27* | -7%
C=C(C)C(=O)Nc1nnc(-c2cccs2)s1 | 81* | 4% | 21* | 28%
CC(C)(C)C(=O)N1c2ccccc2CCc2ccccc21 | -5 | 2% | -2 | u
Cc1c(C(=O)NC2=NCCS2)cccc1[N+](=O)[O-] | -1 | 21% | 13 | 13%
O=C(Nc1ccncc1)c1cc(S(=O)(=O)N2CCCCC2)ccc1Cl | x | u | x | -14%
CN(CCOc1ccccc1)CC(=O)Nc1cccc(C#N)c1 | -9 | 26% | 0 | 21%
CC[C@H](C)[C@H](NC(=O)[C@H](Cc1ccc(O)cc1)NC(=O)[C@H](Cc1cnc[nH]1)NC(=O)[C@H](CCCNC(=N)N)NC(=O)[C@H](CC(C)C)NC(=O)[C@H](C)NC(=O)[C@H](CO)NC(=O)[C@H](Cc1ccc(O)cc1)NC(=O)[C@H](Cc1ccc(O)cc1)NC(=O)[C@H](CCCNC(=N)N)NC(=O)[C@H](C)NC(=O)[C@H](CC(C)C)NC(=O)[C@H](CC(=O)O)NC(=O)[C@H](CCC(=O)O)NC(=O)[C@H](C)NC(=O)[C@@H]1CCCN1C(=O)[C@H](C)NC(=O)[C@H](CC(=O)O)NC(=O)[C@H](CCC(=O)O)NC(=O)CNC(=O)[C@@H]1CCCN1C(=O)[C@H](CC(N)=O)NC(=O)[C@H](CC(=O)O)NC(=O)[C@@H]1CCCN1C(=O)[C@H](CCCCN)NC(=O)[C@H](CO)NC(=O)[C@@H]1CCCN1C(=O)[C@@H](N)Cc1ccc(O)cc1)C(=O)N[C@@H](CC(N)=O)C(=O)N[C@@H](CC(C)C)C(=O)N[C@@H](CC(C)C)C(=O)N[C@H](C(=O)N[C@@H](CCCNC(=N)N)C(=O)N1CCC[C@H]1C(=O)N[C@@H](CCCNC(=N)N)C(=O)N[C@@H](Cc1ccc(O)cc1)C(N)=O)[C@@H](C)O | 14 | x | 41 | x
O=C(CSc1ccc2nnc(-c3cccnc3)n2n1)Nc1ccc(F)cc1F | -4 | -4% | 1 | 25%
N/C(=N\OC(=O)c1ccc(Cl)cc1[N+](=O)[O-])c1cccnc1 | 56* | -13% | 44* | u
O=C(Nc1ccc(/C=C/c2nc3ccccc3o2)cc1)c1cccc(C(F)(F)F)c1 | 102* | 46% | 34* | 40%
Cc1cccc(C)c1OCC(=O)NNC(=S)NC(=O)C1CC1 | 19 | u | -1 | 10µM*
O=C(O)c1cccc(NC2=C(N3CCOCC3)C(=O)c3ccccc3C2=O)c1 | 49 | 7% | 9 | 32%
CCC(C)[C@H](NC(=O)C1CC(=O)N(c2ccc(OC)cc2)C1)C(=O)NC1CCCC1 (stereo not given in full) | 2 | 14% | -5 | u
N[C@H](CCC(=O)NCC(=O)O)C(=O)O | -3 | x | -5 | x
CCC(=O)Nc1nnc(SCC(=O)NC2CCCC2)s1 | -7 | 39% | -4 | 9%
Cc1ccc(NC(=O)CSc2cn[nH]n2)cc1 | 13 | 19% | 13 | 0%
COC(=O)c1c(C)[nH]c(C=O)c1-c1ccccc1 | 62* | 115% | 30* | 69%
COc1cccc(-c2nnc(-c3ccc(C)o3)o2)c1 | 29* | 126% | 27* | 67%
C(=C\c1ccccn1)/c1ccccn1 | 105* | 121% | 64* | 130%
Cc1ccc(NC2CCCN(C(=O)c3ccc(C)c(N4CCNC4=O)c3)C2)cc1C (stereo not given) | 20 | -27% | 9.9* | 80%
O=C(O)C1C2C=CC(C2)C1C(=O)NCCCc1ccccc1 (stereo not given) | 13 | -5% | -1 | 7%
NC(=O)c1ccc(SCC(=O)OCC(=O)NCC2CCCCC2)c([N+](=O)[O-])c1 | x | 9% | x | 7%
Cc1ccc(S(=O)(=O)N(CC(=O)c2ccc(Cl)cc2)C(=O)N2CCN(C)CC2)cc1 | x | 17% | x | 25%
SMILES | Shiga toxin inh | Pf growth 48h | Cycloheximide cs | Pf growth 96h
COc1ccc(-c2cc(C(=O)N3CCN(S(=O)(=O)c4ccccc4)CC3)[nH]n2)cc1 | 20 | u | 5.9* | 55%
CN(CCCC1CCCC1)C(=O)CC1C(=O)NCCN1Cc1ccc(F)cc1 (stereo not given) | -9 | u | -3 | u
CN1c2ccc([N+](=O)[O-])cc2CC2(C(=O)NC(=O)NC2=O)C1c1ccccc1 (stereo not given) | -4 | u | -2 | u
Cc1cccc(Nc2c([N+](=O)[O-])cc(C(=O)N3CC(=O)Nc4ccccc43)cc2[N+](=O)[O-])c1 | -6 | 9.3µM* | -1 | u
Cc1c(O)ccc(/C(Cc2ccc3ccccc3n2)=N\N)c1O | 68* | u | 29* | u
N/C(=N\OC(=O)COc1ccc(Cl)cc1)c1ccc(Cl)cc1 | 11 | 11% | 1 | 39%
COC(=O)C1=CN(Cc2ccc(F)cc2)C=C(C(=O)OC)C1c1cc(OC)c(OC)c(OC)c1 | -4 | 1.3µM* | -3 | -28%
O=C(CSc1ccc2nnc(CCNC(=O)c3ccccc3)n2n1)Nc1ccccc1 | -12 | u | -2 | u
Cn1c(SCC(=O)c2ccc(O)cc2O)nnc1-c1ccccc1 | -1 | 4% | -5 | -13%
Cc1nnc(SCCn2c(N3CCC(Cc4ccccc4)CC3)nc3c2c(=O)[nH]c(=O)n3C)s1 | -2 | u | -2 | 9.3µM*
O=Cc1cc(N=Nc2cccc(C(=O)O)c2)ccc1O | 76* | -28% | 39* | -5%
O=C(N/N=C\c1ccco1)Nc1cccc(Cl)c1 | 142* | 152% | 80* | 57%
NS(=O)(=O)c1ccc(CCNC(=O)C(c2ccccc2)c2ccccc2)cc1 | -9 | 10% | -1 | 14%
O=C(Nc1ncc(Cc2cccc(Cl)c2)s1)c1cccs1 | 126* | -5% | 54* | 0%
CC1(C)CC(=O)C(C=NCC2CCN(C(=S)Nc3cccc(Cl)c3)CC2)=C(O)C1 | -10 | -9% | 2 | 9%
CCCN(Cc1nnc(-c2cccs2)o1)C(=O)CN1C(=O)NC2(CCCCC2C)C1=O (stereo not given) | x | -28% | x | u
CC1CCCCN1C(=O)CSc1nnc2c(n1)[nH]c1ccccc12 (stereo not given) | 1 | 1.7µM* | -2 | 12µM*
CCN(CC)C(=O)/C(C#N)=C/c1cc(O)c(O)c([N+](=O)[O-])c1 | x | -29% | x | u
CC1CCCC(C)N1C(=O)CSc1nc(N)cc(N)n1 (stereo not given) | -4 | 24% | -3 | 22%
Cc1cccc(NC(=S)NC2CC3CCCC(C2)N3Cc2ccccc2)c1C (stereo not given) | -9 | 5.9µM* | -3 | 1%
Nc1[nH]c2cc([N+](=O)[O-])ccc2c1-c1ccccn1 | -3 | u | 10 | u
COc1ccc(N2CC(C(=O)Nc3nnc(SCc4cccnc4)s3)CC2=O)cc1 (stereo not given) | 16 | u | 4 | 13µM*
COc1ccc(C(=O)NC2CCc3ccccc32)cc1OC1CCN(C(C)C)CC1 (stereo not given) | 47* | u | 14* | u
Cc1ccc(CNS(=O)(=O)c2cn(C)c(=O)n(C)c2=O)cc1 | -34 | 17% | -2 | 1%
CCOc1ccc(-n2c(SCc3ccc(C(=O)OC)o3)nc3c(c2=O)SCC3)cc1 | -12 | u | -3 | x
SMILES | Shiga toxin inh | Pf growth 48h | Cycloheximide cs | Pf growth 96h
Cc1ccc(S(=O)(=O)N2CCOCC2)cc1NC(=O)COC(=O)CNC(=O)c1ccc(Cl)cc1Cl | -12 | 24% | -1 | 8%
COc1cccc(C2Nc3ccccc3C(=O)N2O)c1O (stereo not given) | 41 | 27% | 3 | 15%
COc1ccc(C)cc1S(=O)(=O)N(CC(=O)Nc1cccc([N+](=O)[O-])c1)c1ccc(C)c(C)c1 | -3 | 13µM* | -3 | 17%
S=C(NCc1ccccc1)N/N=C/c1cccs1 | 12 | 7.4µM* | 10 | u
CC(C)c1ccc2[nH]c(O)c(N=NC(=O)c3ccc(CSc4nncn4C)cc3)c2c1 | -12 | -17% | -3 | 5.2µM*
O=C(c1ccccc1)N1CCN(C(=O)c2cc3ccccc3o2)CC1 | -3 | -11% | -1 | u
COc1ccc(NC(=O)CSCC(=O)N2c3ccccc3CCc3ccccc32)cc1 | -13 | u | 1 | u
O=C(CSc1ccc2ccccc2n1)N/N=C/c1ccc(O)cc1 | 11 | 33% | 11* | u
Cc1ccccc1OC(C)C(=O)Nc1cccnc1 (stereo not given) | -13 | 11% | 5 | -19%
CCOc1cccc(C(=O)Nc2ccc3oc(-c4cccnc4)nc3c2)c1 | 2 | u | 1 | u
CCOC(=O)c1c(C)nn(-c2ccc(NC(=O)c3cccs3)cc2)c1C | 35 | 15µM* | 17 | 3.3µM*
